Compound activity: PubChem, National Center for Advancing Translational Sciences (NCATS)
Most compounds without a hit are left out; they make up all but 7.9% or so of the library.
Lassa entry inh: Lassa virus entry inhibition; Lassa virus pseudotype entry inhibition, cell reporter; Potency, µM (series often up to 37.9 µM), inactives show top-dose activity change, negative = inhibition, usual class: inhibitors; hit rate 1.2% among 300,000; AID 540256; calls by dose curve; tested in HEK293 cells; also: potency is read from the fitted curve at half-maximal effect; nearly all actives have a fitted effect of over 50% in size
HCV inhibitor: blocks hepatitis C virus; hit rate 3.4% among 340,000; Potency, µM (doses to about 41.8 µM), for the others: at the highest dose activity change, negative = inhibition, hits mostly inhibitors; Huh7.5.1 HCVcc-Cre infection, luciferase reporter, 44 h; AID 651820; active = well fitted inhibition curve with a large enough effect; inconclusive = small, poorly fitted or top-dose-only effect, or another doubt; inactive = no such curve, though single readings can be large or run the other way; also: potency is read from the fitted curve at half-maximal effect
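Cells (1,000/well) were plated 4 h before compound, then infected with HCVcc-Cre virus (~0.5 moi). After 44 h further culture, infection was read as luciferase luminescence following a 15 min substrate incubation at room temperature.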
Marburg entry inh: Marburg virus entry inhibition | Marburg virus pseudotyped entry inhibition, cell reporter | hit rate 1.8% among 300,000 | Potency, µM (series often up to 37.8 µM), without a hit: at the top dose activity change, negative = inhibition, usual class: inhibitors; calls by dose curve; tested in HEK293 cells; also: potency is read from the fitted curve at half-maximal effect
HCMV antiviral: inhibitors of human cytomegalovirus; AID 1259415; hit rate 4.5% among 410,000; activity change, negative = inhibition, % at 57.5 µM; HFF cells, HCMV-luciferase reporter, 72 h; active compounds read low; in the data active = activity change below about -60%; inconclusive = no clear call, values can overlap the other calls; inactive = above about -39%
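After 16 h attachment at 37C, HFF cells received test compound and HCMV-luciferase (1 PFU/cell); reporter luminescence read 72 h later, data normalized against buffer-only and known inhibitor Salinomycin.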
FMDV inh: blocks foot and mouth disease virus. hit rate 1.2% among 410,000. FMDV antiviral cell-based qHTS. Potency, µM (series often up to 57.9 µM), for inactives: top-dose activity change, negative = inhibition, actives largely listed as inhibitors. AID 1159524; calls by dose curve; tested in HEK293T cells; also: read-out not given here; potency is read from the fitted curve at half-maximal effect; nearly all actives have a fitted effect of over 45% in size
* hit, by the source's call; ? = inconclusive; . = no result given; + = active, no number; ! = a repeat was not active; [ ] = remark or other dose. % is scaled to controls: 0 for no effect and ±100 for the full control effect.

SMILES | Lassa entry inh | HCV inhibitor | Marburg entry inh | HCMV antiviral | FMDV inh
CCn1cc(C(=O)NCCCOC)c(=O)c2cc(S(=O)(=O)N3CCc4ccccc4C3)ccc21 | -13%[46.1 µM] | . | -1%[46.1 µM] | -15 | -18%
O=C1OCC2=C1C(c1ccc3c(c1)OCO3)Sc1ccccc1N2 (stereo not given) | -12% | ? | ? | ? | -29%
Cc1nc2ccccn2c1-c1ccnn1S(=O)(=O)c1ccc(F)cc1 | . | ? | . | -94* | ?
CCCCn1c(O)c(C(CC)=NC(C)c2ccccc2)c(=O)[nH]c1=O (stereo not given) | ? | ? | ? | 10 | -27%
COc1ccc(NC(=O)C2=CC(c3ccc4c(c3)OCO4)=NS(=O)(=O)N2C)cc1OC | 17%[46.1 µM] | . | 16%[46.1 µM] | -13 | -21%
c1ccc(N2CCN(c3nc(NCc4ccco4)c4ccccc4n3)CC2)cc1 | ? | 1µM* | ? | -6 | 28µM*
CCC(=O)Nc1ccc(CC)cc1-c1nc2ccccc2n(Cc2ccccc2)c1=O | 4%[46.1 µM] | . | -3%[46.1 µM] | 14 | 12%
CN(C(=O)CSc1nc2ccccc2n1Cc1cccc(C(F)(F)F)c1)c1ccccc1 | ? | . | . | -12 | ?
COC(=O)c1ccc(COC(=O)c2[nH]c(C)c(C(C)=O)c2C)o1 | -27% | 2.2µM* | ? | 33 | 13µM*
O=C(Nc1ccn(-c2ccccc2)n1)c1ccccc1Br | . | 3% | . | -13 | 52%
CCCC1(CCC)NC(=O)N(CC(=O)Nc2ccccc2OC)C1=O | 0% | -3% | -7% | -109* | 1%
COc1cccc(/C=C2\SC(=S)N(CCCC(=O)N3CCCCC3)C2=O)c1 | . | 13µM* | . | -20 | -15%
CCN1CCN(c2nnc(-n3cccc3C(=O)Nc3cccc(OC)c3)s2)CC1 | 29%[46.1 µM] | . | . | ? | 7%
CCOc1ccc(NC(=O)CSc2nc3c(oc4ccccc43)c(=O)n2CCOC)cc1 | . | . | -4%[46.1 µM] | -5 | 12%
COC(=O)CCCCCn1c(-c2ccccc2)cn2c3c(=O)n(C)c(=O)n(C)c3nc12 | ? | . | 6%[46.1 µM] | -23 | -2%
CN(C)N=Nc1nc2c([nH]1)c(=O)n(C)c(=O)n2C | 2% | -7% | 12%[46.1 µM] | 7 | 1%
O=C1c2ccccc2C(=O)C1c1nccc2ccccc12 | ? | -4% | 2.5µM* | 18 | -69%
COc1ccc(C2CC(c3ccccc3)=NN2c2ccc(N)cc2)cc1 (stereo not given) | ? | -11% | ? | 19 | 40µM*
CCCCOc1ccc(C(=O)Nc2ccc3c(c2)CCCN3C(=O)c2cccs2)cc1 | ? | . | . | -87* | 25µM*
Cn1c2c(c(=O)[nH]c1=O)C(c1ccc(O)cc1)C1=C(N2)c2ccccc2C1=O (stereo not given) | ? | ? | ? | -99* | ?
CCc1nc(-c2cc(S(=O)(=O)N3CCN(c4ccccc4)CC3)ccc2OC)no1 | 21%[46.1 µM] | . | 22%[46.1 µM] | 4 | -16%
Cc1nc(Nc2nc(CSc3nc4ccccc4[nH]3)cc(=O)[nH]2)nc2ccccc12 | ? | ? | 13µM* | -103* | ?
CSc1ccccc1NC(=O)COC(=O)c1ccc(-n2nc(C)cc2C)cc1 | -1% | -3% | 22% | -107* | -19%
COC(=O)c1ccc(NC(=O)c2nc(S(=O)(=O)Cc3cccc(C)c3)ncc2Cl)cc1 | ? | ? | ? | -101* | 28µM*
CCOc1ccc(NC(=O)NCc2ccc3c(c2)CCN3C(C)=O)cc1 | 0%[46.1 µM] | . | . | -3 | -23%
SMILES | Lassa entry inh | HCV inhibitor | Marburg entry inh | HCMV antiviral | FMDV inh
Cc1ccccc1NC(=O)CCc1c(C)nn(-c2ccc(N3CCCCC3)nn2)c1C | ? | ? | ? | -30 | 5%
COc1ccc(-c2noc3c2-c2nc(-c4ccccc4F)sc2CC3)cc1 | . | ? | . | -16 | -20%
CSc1cccc(NC(=O)C2CCN(S(=O)(=O)c3ccc4[nH]c(=O)ccc4c3)CC2)c1 | -4%[46.1 µM] | . | . | 14 | -9%
CCOc1ccccc1NC(=O)c1ccccc1NC(=O)c1ccco1 | -22% | -21% | -1%[46.1 µM] | 24 | -3%
O=C(C1CCN(Cc2ccccc2)CC1)N1CCN(C/C=C/c2ccccc2)CC1 | ? | ? | 14µM* | -33 | ?
CCCCCC(=O)N/N=C(\C)c1ccccn1 | ? | ? | 7.1µM* | -99* | 26%
COc1cccc(/C=C2\SC(=S)N(CCC(=O)NCCc3ccc(O)cc3)C2=O)c1 | ? | ? | ? | -100* | 0%
CCOC(=O)C1(CCOC)CCN(Cc2ccncc2)CC1 | ? | 17% | 1%[46.1 µM] | 7 | -12%
COc1ccccc1/C=N/Nc1cc(C)nc2ccc(C)cc12 | 21%[46.1 µM] | ? | -3%[46.1 µM] | 27 | 4%
COc1ccc(C2c3c(n(C)c4ccccc34)C(=O)N2CC(=O)Nc2ccc(C)cc2Cl)cc1 (stereo not given) | ? | . | . | 0 | -18%
COc1ccccc1-n1cnnc1SCC(=O)Nc1cc(C(C)(C)C)nn1-c1ccccc1 | -11% | ? | -21% | ? | -27%
O=C(C1CCCCC1)N1CCOc2ccc(CN3CCN(Cc4ccccn4)CC3)cc2C1 | . | . | . | . | 23%
O=C(CCN1C(=O)/C(=C/c2ccccc2)SC1=S)Nc1cccnc1 | ? | -5% | ? | -24 | -13%
C/C=C(/C)C(=O)O[C@H]1C(C)=C2C([C@@H]1OC(=O)CCCCCCC)[C@@](C)(OC(C)=O)C[C@@H](OC(=O)CCC)[C@@]1(O)[C@H]2OC(=O)[C@@]1(C)O (stereo not given in full) | . | . | 0.71µM* | . | .
O=C(c1ccc2c(c1)OCO2)N(Cc1cccs1)C1(C(=O)NC2CCCCC2)CCCCC1 | ? | ? | 8.9µM* | ? | ?
O=C(NCc1ccncc1)c1nc(-c2cccs2)no1 | 10% | 3% | ? | 12 | 0%
O=C(Cc1ccccc1)Nc1nonc1NC(=O)c1ccccc1 | ? | -2% | 13µM* | -11 | 17%
CCOC(=O)c1ccc(NC(=O)c2ccc(CN3CCc4ccccc4C3)cc2)cc1 | -23% | 1.4µM* | ? | -33 | ?
COc1ccc(-c2cc(C)nc3c(-c4ccc(OC)c(OC)c4)c(C)nn23)cc1 | ? | . | ? | -34 | -22%
COc1ccccc1-c1ccc(C(=O)N(C)CC2COCCO2)c(N2CCN(c3ccccc3F)CC2)n1 (stereo not given) | . | . | . | . | -12%
O=C(Nc1ccccc1)Nc1ccc2nnsc2c1 | 30% | -11% | -23% | -19 | 31%
COC(=O)c1c(C(=O)OC)c2ccccn2c1C(=O)c1ccc([N+](=O)[O-])cc1 | -4% | -7% | -4% | -102* | ?
CCOC(=O)[C@@H]1[C@H]2COc3ccc(Br)cc3[C@H]2N2C(=O)N(c3ccc(Br)cc3)C(=O)[C@]12C | . | 32µM* | . | . | -17%
Cc1ccc(S(=O)(=O)c2nnn(CC(=O)Nc3ccccc3C)c2N)cc1 | 15%[46.1 µM] | . | 3%[46.1 µM] | 0 | -2%
Cc1cccc(NC(=O)C2CCN(S(=O)(=O)c3ccc4c(c3)OCCCO4)CC2)n1 | -9% | ? | ? | -79* | ?
